Experimental data from PubChem BioAssay AID2551 (National Center for Advancing Translational Sciences (NCATS), 2010).
The whole screen tested about 310,000 compounds, of which about 17,000 (5.5%) were called active. About 11% were inconclusive and are not listed. The sample holds actives, similar compounds and a random draw of the others, so the mix is not that of the screen. Calls come from the whole dose curve; as a rule, active = well fitted inhibition curve with a large enough effect; inconclusive = small, poorly fitted or top-dose-only effect, or effect the other way; inactive = no such curve, though single readings can be large or run the other way.

These molecules were tested against Nuclear receptor ROR-gamma (Mus musculus) (UniProt P51450) (assay: qHTS for inhibitors of ROR gamma transcriptional activity). Conditions: Drosophila S2 Gal4-RORgamma UAS-luciferase reporter, 20 h; series mostly up to 53.6 µM; activity change, negative = inhibition: at the top concentration.
Nuclear receptor ROR-gamma (Mus musculus), sequence (P51450 whole entry, looked up, the tested form may be a part): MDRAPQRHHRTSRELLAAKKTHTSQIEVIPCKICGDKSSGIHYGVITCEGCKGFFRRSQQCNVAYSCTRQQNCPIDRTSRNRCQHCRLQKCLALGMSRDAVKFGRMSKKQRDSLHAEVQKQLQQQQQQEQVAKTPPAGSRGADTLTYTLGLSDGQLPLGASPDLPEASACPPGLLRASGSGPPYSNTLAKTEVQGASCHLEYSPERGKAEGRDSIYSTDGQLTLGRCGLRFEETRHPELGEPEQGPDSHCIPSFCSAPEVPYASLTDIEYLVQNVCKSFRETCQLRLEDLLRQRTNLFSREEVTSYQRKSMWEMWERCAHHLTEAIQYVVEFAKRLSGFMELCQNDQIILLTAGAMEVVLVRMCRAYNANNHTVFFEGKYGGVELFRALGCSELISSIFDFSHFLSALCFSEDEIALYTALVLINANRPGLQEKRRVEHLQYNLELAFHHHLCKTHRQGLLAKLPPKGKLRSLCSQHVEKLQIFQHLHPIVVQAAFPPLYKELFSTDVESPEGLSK
Summary of the method: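 Compounds are pin-transferred onto Drosophila Schneider cells expressing a copper-inducible Gal4–ROR gamma transactivation domain fusion. After 1 hr, copper sulfate is added to 700 uM final; luciferase is read 20 hr later.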
% is set by controls: 0 for no effect and ±100 for the full control effect; potency is the fitted concentration of half-maximal effect.
Note: nearly all actives have a fitted effect of over 60% in size.

Row | Structure (SMILES) | activity change, negative = inhibition | Potency
1 | COc1ccc(/C=N/NC(=O)Cn2cc(C(F)(F)F)ccc2=O)cc1 | -22.5% (inactive) | –
2 | O=S(=O)(Cc1nnnn1-c1ccc(Br)cc1)c1ccc(F)cc1 | 34.9% (inactive) | –
3 | COc1ccc(-n2c(SCC(=O)OC(C)C)nnc2-c2ccccn2)cc1 | 8.58% (inactive) | –
4 | CCc1nnc(NC(=O)CSCc2cc(=O)n3cc(C)sc3n2)s1 | 1.38% (inactive) | –
5 | COc1ccc(C2NC(=O)N(C)C(C)=C2[N+](=O)[O-])cc1 (stereo unspecified) | -29.9% (inactive) | –
6 | CCC(=O)c1ccc(OC(=O)/C=C/c2cc(OC)c(OC)c(OC)c2)cc1 | -30% (inactive) | –
7 | NC(=O)c1ccccc1NC(=O)c1ccccc1F | 19.9% (inactive) | –
8 | COc1ccc(N2C(=O)C3C(C2=O)C(C(=O)c2ccccc2)N2CCCC32)cc1 (stereo unspecified) | – | 11.2 µM (active)
9 | O=C(NNS(=O)(=O)Cc1ccccc1)c1ccc([N+](=O)[O-])cc1 | 1.09% (inactive) | –
10 | Cc1ccc(C(=O)CNc2ccc(F)cc2)cc1 | 0.535% (inactive) | –
11 | COCCCN1C(=O)c2ccc(C(=O)OCC(=O)NCc3ccccc3OC)cc2C1=O | 35.5% (inactive) | –
12 | CS(=O)(=O)Nc1ccccc1N=C(c1ccccc1)c1ccccc1 | -31.1% [at 1.91 µM] (inactive) | –
13 | COc1ccc(CNC(=O)CCN2C(=O)c3ccccc3C2=O)cc1 | -10.3% (inactive) | –
14 | CCSc1nc(O)c(C(c2cccc(OC)c2)c2c(O)nc(SCC)[nH]c2=O)c(=O)[nH]1 | -12.8% (inactive) | –
15 | Cc1ccnc(NC(=O)CCNS(=O)(=O)c2ccc(C)c(C)c2)c1 | – | 10 µM (active)
16 | CNC(=O)c1ccc2nc(NC(C)=O)sc2c1 | 9.09% (inactive) | –
17 | CCN1CCN(C(=O)C2CCCN(S(=O)(=O)c3ccc(OC)c(OC)c3)C2)CC1 (stereo unspecified) | -7.37% (inactive) | –
18 | O=C(CN1CCN(c2ccc(Cl)cc2)CC1)c1ccccc1 | 0.492% (inactive) | –
19 | Cc1cc(C)nc(NC2=NCC(=O)N2c2ccc(Cl)cc2)n1 | – | 0.224 µM (active)
20 | O=C(O)c1ccccc1NC(=O)c1ccccc1-c1ccccc1C(=O)O | -14.3% (inactive) | –
21 | O=C(CNC(=O)c1ccc(-c2ccccc2)cc1)OCc1ccc(Cl)cc1 | -13.7% (inactive) | –
22 | Cc1ccc(C(CNC(=O)Nc2cccc(C)c2)N2CCN(C)CC2)cc1 (stereo unspecified) | -13% (inactive) | –

Row | Structure (SMILES) | activity change, negative = inhibition | Potency
23 | C=CCNC(=O)COc1coc(CN2CCN(Cc3ccccc3)CC2)cc1=O | 11.3% (inactive) | –
24 | CCOc1cccc(/C=N/N2C(=O)CSC2=S)c1O | – | 3.16 µM (active)
25 | Cc1cc(NC(=O)CCN2CCN(Cc3ccccc3)CC2)ccc1Br | 18.5% (inactive) | –
26 | c1ccc2[nH]c(-c3nc4ccccc4[nH]3)nc2c1 | – | 10 µM (active)
27 | O=C1N/C(=N\N=C\c2ccco2)SC1Cc1ccc(F)cc1 (stereo unspecified) | – | 1 µM (active)
28 | CCC(C)NC(=O)c1nn(C)c(=O)c2ccccc12 (stereo unspecified) | -28.6% (inactive) | –
29 | CCCc1nn2c(=O)cc(CSCC(=O)Nc3cccc(C)c3)nc2s1 | -2.84% (inactive) | –
30 | Cc1cnc(CNc2nc(-c3cccnc3)nc3ccccc23)cn1 | -27.6% (inactive) | –
31 | COC(=O)c1ccc(NC(=O)CSc2nc(N)c(NC(=O)c3ccc(Br)o3)c(=O)[nH]2)cc1 | 5.56% (inactive) | –
32 | C/C(=N\NC(=O)c1ccc(C)cc1)C1C(=O)c2ccccc2C1=O | – | 0.891 µM (active)
33 | O=C(NCCCN1CCOCC1)C1CCCN(S(=O)(=O)N2CCCCC2)C1 (stereo unspecified) | -11% (inactive) | –
34 | CCCc1cc(=O)[nH]c(SCC(=O)Nc2sc3c(c2C#N)CCCC3)n1 | 33.4% (inactive) | –
35 | Cc1ccc(C)c(NC(=S)NNC(=O)c2csc(C)c2)c1 | – | 3.55 µM (active)
36 | Cc1cc(C(=O)N/N=C/c2ccc(N3CCOCC3)cc2)c(C)o1 | 1.46% (inactive) | –
37 | COc1ccc(-n2ncc3c(SCC(=O)NNC(C)=O)ncnc32)cc1 | -14.4% (inactive) | –
38 | O=C(/C=C/c1ccccc1[N+](=O)[O-])NCC1CCCO1 (stereo unspecified) | 16.2% [at 10 µM] (inactive) | –
39 | O=C(NNC1=NCCC1)c1cccc(S(=O)(=O)N2CCCCC2)c1 | – | 12.6 µM (active)
40 | CCC(NC(=O)c1cc(COc2ccc(F)c(F)c2)on1)c1ccncc1 (stereo unspecified) | 24.8% (inactive) | –
41 | Cc1cc2c(c(=O)n1Cc1ccccc1)C1O[C@](CCCCN3C(=O)c4ccccc4C3=O)(Cc3ccccc31)O2 | 18.4% [at 10 µM] (inactive) | –
42 | CCOC(=O)C1CCCN(C(=O)/C=C/c2ccc(OC)cc2)C1 (stereo unspecified) | 1.88% (inactive) | –
43 | CCS(=O)(=O)N1Cc2ccccc2CC1C(=O)Nc1nc2ccc(F)cc2s1 (stereo unspecified) | – | 4.47 µM (active)
44 | CSc1ccccc1OCc1cc(C(=O)N(C)CCc2c(C)n[nH]c2C)no1 | -3.27% (inactive) | –

Row | Structure (SMILES) | activity change, negative = inhibition | Potency
45 | CCCn1nc(NS(=O)(=O)c2ccc(F)cc2)c2cc3ccccc3nc21 | 5.21% (inactive) | –
46 | COc1ccc(-n2c(C)cc(C(=O)CSc3nnc(-c4cccs4)o3)c2C)cc1 | -33.4% (inactive) | –
47 | Cc1cccc(C(=O)NCCCN(C)CCCNC(=O)c2cccc(C)c2)c1 | -5.29% (inactive) | –
48 | Cc1ccc(/C=C/C(=O)Nc2ccc([N+](=O)[O-])c(NC(=O)/C=C/c3ccc(C)o3)c2)o1 | 4.73% (inactive) | –
49 | COc1ccccc1CC(=O)NCCc1c[nH]c2ccccc12 | 10.5% (inactive) | –
50 | Cc1oc(-c2ccccc2F)nc1CS(=O)CC(=O)NCCN1CCCCC1C (stereo unspecified) | -5.2% (inactive) | –
51 | COc1ccc(NC(=O)CN2C(=O)CSc3ccc(S(=O)(=O)N4CCC(C)CC4)cc32)cc1 | -3.43% (inactive) | –
52 | O=c1cc(N2CCCCC2)c(-c2ccccc2)nn1Cc1cccc(F)c1 | -0.464% (inactive) | –
53 | O=C(N/N=C/c1ccccn1)c1cccnc1 | -45.9% (inactive) | –
54 | COc1cc(CN2CCC(n3nccc3NC(=O)CCCc3ccccc3)CC2)ccc1O | 24.6% (inactive) | –
55 | Cc1ccc2cc(C)c(N3CCN(c4ccc(F)cc4)CC3)nc2c1 | 25.8% (inactive) | –
56 | OC(COc1ccc(F)cc1Cl)CN1CCc2ccccc2C1 (stereo unspecified) | 0.765% (inactive) | –
57 | Cc1cc(C)c(C2C3=C(Nc4c2c(C)nn4-c2ccccn2)c2ccccc2C3=O)c(C)c1 (stereo unspecified) | – | 2.51 µM (active)
58 | COc1ccc(-c2cc(=O)oc3cc(OCC(=O)N(C)C4CCS(=O)(=O)C4)ccc23)cc1 (stereo unspecified) | 1.21% (inactive) | –
59 | Cc1ccnc(-n2sc3ccccc3c2=O)n1 | – | 11.2 µM (active)
60 | COc1ccccc1/C=C1\SC(=O)N(CCC(=O)N(C)C2CCS(=O)(=O)C2)C1=O (stereo unspecified) | -41.4% (inactive) | –
61 | COc1cc(/C=C(\C#N)c2nc3c(s2)CC(C)CC3)ccc1O (stereo unspecified) | – | 1.41 µM (active)
62 | Cc1c(CC(=O)N2CCN(C(=O)C3COc4ccccc4O3)CC2)c(=O)oc2c(O)c(O)ccc12 (stereo unspecified) | -17.5% (inactive) | –
63 | COc1ccc(C(=O)Nc2cc(C)c(NC(=O)c3ccccc3OC)cn2)cc1 | -27.9% (inactive) | –
64 | Cc1ccc(NC(=O)[C@H](Cc2ccccc2)NC(=O)C2CCNCC2)cc1 | -23.8% (inactive) | –
65 | COc1cccc(NC(=O)C(C)Oc2ccccc2)c1 (stereo unspecified) | 32.4% (inactive) | –
66 | COc1ccccc1N(CC(=O)NC1CCCC1)C(=O)C1(C)CC(=O)N=C2C=CC(C)=CN21 (stereo unspecified) | -3.48% (inactive) | –

Row | Structure (SMILES) | activity change, negative = inhibition | Potency
67 | CCOc1ccc2[nH]c(=O)c(CN(CCCO)S(=O)(=O)c3ccc(F)cc3)cc2c1 | 12.8% (inactive) | –
68 | CC(=O)c1ccc(N2CCN(C(=O)C3CCN(S(=O)(=O)c4ccc5c(c4)CC(C)N5C(=O)C4CC4)CC3)CC2)cc1 (stereo unspecified) | 42.1% (inactive) | –
69 | O=C(NCCc1ccccc1)c1ccc(OCCOc2ccccc2)cc1 | 3.42% (inactive) | –
70 | O=c1oc2ccccc2cc1-c1csc(Nc2ccc(O)cc2)n1 | 21.7% (inactive) | –
71 | O=C(Nc1ccccc1)OCc1cc(-c2ccc(Cl)cc2)on1 | 0.919% (inactive) | –
72 | Cc1ccc(S(=O)(=O)N2CCN(C(=O)N3CCOCC3)CC2)c(C)c1 | -10.3% (inactive) | –
73 | Cc1nc(-c2ccc(Cl)cc2)sc1C(=O)CBr | – | 5.01 µM (active)
74 | COc1ccccc1-c1nnc(NC(=O)c2ccc3ncsc3c2)o1 | – | 0.501 µM (active)
75 | Cc1ccc(C(=O)O/N=C(\N)c2ccccn2)cc1Cl | 35.7% [at 1.91 µM] (inactive) | –
76 | COc1ccc(N=Nc2ccc(O)c(P(=O)(c3ccccc3)c3ccccc3)c2)cc1 | 16% (inactive) | –
77 | C/C(=N\NC(=O)Cc1ccc(Cl)cc1)c1ccccn1 | – | 0.398 µM (active)
78 | COc1ccc(NS(=O)(=O)c2ccc(NC(C)=O)cc2)cc1OC | 35.4% [at 0.365 µM] (inactive) | –
79 | O=C(N/N=C1\CCSC1)c1cc(Cl)ccc1O | – | 11.2 µM (active)
80 | O=C(Nc1ccc(Br)cc1)c1cc(S(=O)(=O)Nc2ccccn2)ccc1Cl | -0.848% (inactive) | –
81 | CC(C)c1nc2ccc(C(=O)O)cc2[nH]1 | – | 8.91 µM (active)
82 | CC(=O)c1ccc(N2CCN(C(=O)CCc3ccccc3)CC2)cc1 | 23.9% (inactive) | –
83 | Clc1ccccc1-c1cc(NCCN2CCOCC2)ncn1 | -6.31% (inactive) | –
84 | Cc1ccc(C)c2[nH]c(=O)c(CN(Cc3cccnc3)C(=S)NCc3ccco3)cc12 | 30.7% (inactive) | –
85 | O=C(NCCc1ccccc1)C1CC1 | -14.5% (inactive) | –
86 | CCOC(=O)c1ccc(NC(=S)N2CCN(c3ccccn3)CC2)cc1 | 4.59% (inactive) | –
87 | Cc1cc(Nc2ccccc2)nc(N)n1 | 8.21% (inactive) | –
88 | O=S(=O)(NCc1ccccn1)c1ccc(F)cc1 | -20.3% (inactive) | –

Row | Structure (SMILES) | activity change, negative = inhibition | Potency
89 | CCOc1cc(NC(=O)Nc2ccccc2)c(OCC)cc1NC(=O)CC | 40.9% (inactive) | –
90 | CCOc1cccc(-c2nn3c(-c4ccccn4)nnc3s2)c1 | -2.44% [at 10 µM] (inactive) | –
91 | CC(=O)Oc1ccc(-c2nc3c(C)cccc3c(=O)o2)cc1 | -6.86% (inactive) | –
92 | COc1ccc(NC(=O)c2cc(-c3cc(OC)c(OC)c(OC)c3)nc3ccccc23)c(OC)c1 | 32.5% (inactive) | –
93 | Cc1ccccc1NC(=O)CCOc1ccccc1 | 18.4% (inactive) | –
94 | CCOc1cccc(/C=N/NC(=S)NCCN2CCOCC2)c1O | – | 1.41 µM (active)
95 | CCCCCc1ccc(-c2ccc(C(=O)O)cc2)nc1 | – | 6.31 µM (active)
96 | CCCc1cc(-c2n[nH]c(=S)n2Cc2ccccc2)cs1 | – | 4.47 µM (active)
97 | O=C(CS(=O)(=O)Cc1ccccc1)NCC1CCCO1 (stereo unspecified) | 0.86% (inactive) | –
98 | C=CCNC(=O)c1ccccc1SCc1c(C)noc1C | -15.9% (inactive) | –
99 | COc1cccc(/C=C2\C=C(c3ccc(C)cc3)OC2=O)c1OC(C)=O | -1.83% (inactive) | –
100 | CCOC(=O)c1ccc(NC(=O)Cn2nnc(-c3ccc(C)cc3)n2)cc1 | -13.1% (inactive) | –
101 | CCOC(=O)C1CCN(Cc2nnc(-c3cccc(Br)c3)o2)CC1 | -2.39% (inactive) | –
102 | Cc1ccc(CNCc2ccc3c(c2)OCO3)c(C)c1 | -34.2% (inactive) | –
103 | O=C(c1ccccc1F)N1CCN(S(=O)(=O)c2ccc(Br)cc2)CC1 | -0.802% (inactive) | –
104 | C=CCn1c(-c2sc(-c3ccccc3)nc2C)n[nH]c1=S | – | 2.51 µM (active)
105 | CCN(CC)CCn1c(N)c(S(=O)(=O)c2ccccc2)c2nc3ccccc3nc21 | -4.59% (inactive) | –
106 | O=S1(=O)N=C(N(CCO)/N=C/c2ccccc2F)c2ccccc21 | -1.86% (inactive) | –
